Where “and” joins values, the source holds several entries; their conditions need not be identical. Equal values may be shown once. Records with an inconclusive call do not appear. Calls of active or inactive are those of the source. Unless noted, the call rests on the fitted dose curve; in most records, active means well fitted curve in the direction sought with a large enough effect; inconclusive means small, poorly fitted or top-dose-only effect, or another doubt; inactive means no such curve, though single readings can be large; an effect the other way counts as inactive or inconclusive.
Tests used:
[1] = target: Cytochrome P450 2C9 (Homo sapiens) (UniProt P11712); assay: Cytochrome P450 family 2 subfamily C member 9 (CYP2C9) small molecule antagonists: luciferase biochemical (cell-free) qHTS assay (AID 1645842; active means well fitted curve in the direction sought with a large enough effect in the repeat runs; an effect the other way counts as inactive or inconclusive; further: nearly all actives have a fitted effect of over 55% in size)
Chain of Cytochrome P450 2C9 (Homo sapiens) (P11712 whole entry, looked up): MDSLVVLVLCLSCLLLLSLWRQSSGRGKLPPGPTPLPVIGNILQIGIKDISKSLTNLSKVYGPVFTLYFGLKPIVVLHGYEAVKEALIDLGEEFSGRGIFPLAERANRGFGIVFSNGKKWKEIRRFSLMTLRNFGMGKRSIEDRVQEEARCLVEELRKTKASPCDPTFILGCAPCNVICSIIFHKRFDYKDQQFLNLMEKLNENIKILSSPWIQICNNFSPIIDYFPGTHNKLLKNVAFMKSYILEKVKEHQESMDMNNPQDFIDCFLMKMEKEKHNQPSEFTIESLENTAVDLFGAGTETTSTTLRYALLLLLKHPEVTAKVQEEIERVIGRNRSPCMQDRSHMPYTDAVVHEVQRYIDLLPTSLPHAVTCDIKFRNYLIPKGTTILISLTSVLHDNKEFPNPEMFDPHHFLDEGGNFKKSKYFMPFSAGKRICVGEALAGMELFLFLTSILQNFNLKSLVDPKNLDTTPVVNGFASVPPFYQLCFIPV
Procedure, shortened: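 P450-Glo CYP2C9 system: proluciferin substrate with enzyme in mix containing 0.4% BSA, 10 min at room temperature, then NADPH regeneration solution added and incubated 1 h at 37C. Detection reagent stopped reaction; luminescence read after 20 min as RLU.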

[2] = Primary qHTS for inhibitors of nuclear receptor binding SET domain protein 2 (NSD2) in an isogenic RCH-ACV NSD2 p.E1099K mutant (9B) (AID 1645876); further: nearly all actives have a fitted effect of over 70% in size
[3] = Primary qHTS for inhibitors of nuclear receptor binding SET domain protein 2 (NSD2) in an RCH-ACV wild type WT cells (2C) (AID 1645877); further: nearly all actives have a fitted effect of over 70% in size
Potency means the concentration at half of the fitted maximal effect.

SMILES | Potency [1] | Potency [2] | Potency [3]
OC1(CN2CCC(COc3noc4cccc(O[C@@H]5CCOC5)c34)CC2)CCOCC1 | 9.52 µM (active) | inactive | inactive
C[C@H]1[C@H](/C=C/c2ccc(-c3ccccc3C#N)cn2)[C@@H]2[C@@H](C)OC(=O)[C@@H]2C[C@@H]1C | inactive | 14.5 µM (active) | 10.3 µM (active)
O=C(NCCCN1CCOCC1)c1cnn2c(-c3ccccc3)cc(-c3ccccc3)nc12 | 3.79 µM (active) | inactive | inactive
COc1cc(CCc2cc(NC(=O)c3ccc(N4CC(C)NC(C)C4)cc3)n[nH]2)cc(OC)c1 (stereo not drawn) | inactive | 9.16 µM (active) | 10.3 µM (active)
Cc1onc(-c2ccccc2)c1C(=O)N1CCN(c2ccc([N+](=O)[O-])cc2Cl)CC1 | 9.52 µM (active) | inactive | inactive
C[C@H](Oc1cc(-n2cnc3ccc(CN4CCN(C)CC4)cc32)sc1C(N)=O)c1ccccc1C(F)(F)F | 6.74 µM (active) | 1.15 µM (active) | 1.29 µM (active)
COc1cc2nc(C3CC3)nc(N3CCN(c4ccccc4OC)CC3)c2cc1OC | 13.5 µM (active) | 16.3 µM (active) | 12.9 µM (active)
CNS(=O)(=O)c1ccccc1Nc1nc(Nc2ccc(N3CCN(C)CC3)cc2OC)ncc1Br | inactive | 0.649 µM (active) | 0.728 µM (active)
COC(=O)c1ccc2c(c1)[nH]c1ncnc(NCCCN3CCCCC3)c12 | inactive | 16.3 µM (active) | 16.3 µM (active)
O=C(Nc1ccc2[nH]nc(-c3ccncc3)c2c1)[C@@H]1CCN(CC(=O)N2CCN(c3ccc(-c4ncccn4)cc3)CC2)C1 | 6.74 µM (active) and 1.69 µM (active) | 9.16 µM (active) and 14.8 µM (active) | 10.3 µM (active) and 11.8 µM (active)
CCC(C)CNCC(=O)N1CCC2SC=CC2C1COc1cccc(C)c1 (stereo not drawn) | 12 µM (active) | 23 µM (active) | 18.3 µM (active)
Cn1cc(-c2ccc(S(=O)(=O)n3ccc(/C=C/C(=O)Nc4ccccc4N)c3)cc2)cn1 | 0.849 µM (active) | 649 nM (active) and 934 nM (active) | 649 nM (active) and 833 nM (active)
CN(C)C(=O)NC1(c2ccccc2)CCN(CCC[C@]2(c3ccc(Cl)c(Cl)c3)CCCN(C(=O)c3ccccc3)C2)CC1 | 21.3 µM (active) | 3.25 µM (active) | 2.9 µM (active)
COc1cc(NC(=O)c2cccc(-n3cc(NC(=O)Nc4cccc(C)c4)cn3)c2)cc(OC)c1OC | 2.68 µM (active) | 8.17 µM (active) | 9.16 µM (active)
Oc1cccc(C2NC(=S)Nc3cccc(F)c32)c1 (stereo not drawn) | 15.1 µM (active) | 3.65 µM (active) | 4.09 µM (active)
Cc1cccc(N2CCN(C(=O)c3cc(S(=O)(=O)N(C)C)ccc3N3CCCC3)CC2)c1C | 13.5 µM (active) | inactive | inactive
COc1cc(Br)c(S(=O)(=O)Nc2ccc(Cl)c(O[C@@H]3CCN(C)C3)c2)cc1OC | 10.7 µM (active) | 12.9 µM (active) | 11.5 µM (active)
Cc1ccccc1CN1CCn2c1nc1c(c2=O)CN(Cc2ccccc2)CC1 | 8.49 µM (active) | inactive | inactive
COC(=O)C(Cc1ccc(OCCn2c(=O)sc3cc(C(=O)c4ccccc4)ccc32)cc1)C(=O)OC | 2.13 µM (active) | inactive | inactive

SMILES | Potency [1] | Potency [2] | Potency [3]
COc1cc2c(cc1-c1c(C)noc1C)ncc1[nH]c(=O)n(C(C)c3ccccn3)c12 (stereo not drawn) | 5.35 µM (active) | 0.325 µM (active) | 0.325 µM (active)
CNc1cc2[nH]c(=O)n(-c3ccc(NC(=O)NS(=O)(=O)c4ccc(Cl)s4)cc3)c(=O)c2cc1F | inactive | inactive | inactive
O=c1[nH]c([C@@H]2CCCN2)nc2c1oc1ccc(Cl)cc12 | inactive | 9.16 µM (active) | 4.59 µM (active) and 10.5 µM (active)
O=C(NS(=O)(=O)c1ccc(Br)s1)c1ccc(Cl)cc1Cl | 2.68 µM (active) | 10.3 µM (active) | 9.16 µM (active)
CCN(CC)C(=O)C(c1ccccc1)N1CCN(c2ccc(NC(=O)c3ccccc3-c3cccnc3)cc2F)CC1 (stereo not drawn) | 9.52 µM (active) | inactive | inactive
O=C(Nc1nc2ccc([N+](=O)[O-])cc2s1)C1CCCCC1 | 19 µM (active) | 20.5 µM (active) | 12.9 µM (active)
Fc1ccc(N2CCCCC2)c(NC(=S)c2ccncc2)c1 | 6.01 µM (active) | 10.3 µM (active) | 12.9 µM (active)
CC(C)(C)Oc1ccc(OCC2Cc3ccccc3CN2C(=O)c2cccc3ccccc23)cc1 (stereo not drawn) | 1.69 µM (active) | inactive | inactive
Cc1ccc(C2(C(=O)N3CCC(n4nc(-c5ccccc5)oc4=O)CC3)CC2)cc1 | 0.756 µM (active) | inactive | inactive
CCN(CC)C(=O)c1ccc(Nc2nc(OCC3CCCCC3)c3[nH]cnc3n2)cc1 | 10.7 µM (active) | 3.65 µM (active) | 1.83 µM (active)
CCCC(CCC)C(=O)Nc1ccn([C@@H]2O[C@H](CO)[C@@H](O)C2(F)F)c(=O)n1 | 8.49 µM (active) | 1.48 µM (active) | 0.934 µM (active)
NCC1CCN(c2nccc(-c3ccc4ccccc4c3)n2)CC1 | 0.849 µM (active) | 1.86 µM (active) | 1.18 µM (active)
COc1ccccc1N1CCN(CC(C(=O)NC(C)(C)C)c2ccccc2)CC1 (stereo not drawn) | 12 µM (active) | inactive | inactive
CC(C)c1noc(C2CCN(c3ncnc(Nc4ccc(S(C)(=O)=O)cc4F)c3[N+](=O)[O-])CC2)n1 | inactive | inactive | inactive
c1cc(NCCc2c[nH]c3ccccc23)cc(Nc2ccncc2)c1 | 0.674 µM (active) | 7.28 µM (active) | 3.25 µM (active)
Cc1cc(-c2cc(OC(=O)c3ccccc3)ccc2Cl)cc2nnc(Nc3ccc(OCCN4CCCC4)cc3)nc12 | inactive | 12.9 µM (active) | 7.96 µM (active)
Cc1cc(C(C)Nc2ccccc2C(=O)O)c2nc(N3CCOCC3)cc(=O)n2c1 (stereo not drawn) | 8.49 µM (active) | 0.409 µM (active) | 0.728 µM (active)
O=C(NCC1(N2CCN(c3ccccc3)CC2)CCOCC1)c1cccnc1Sc1ccccc1 | 3.79 µM (active) | inactive | inactive
O=C(Nc1ccc(Cl)cc1)C1CCCN(C(=O)c2cccc(-c3ccco3)c2)C1 (stereo not drawn) | 15.1 µM (active) | 14.5 µM (active) | 23 µM (active)

SMILES | Potency [1] | Potency [2] | Potency [3]
COc1ccc(NC(=O)c2ccc(C(=N)N(C)C)cc2)c(C(=O)Nc2ccc(Cl)cn2)c1 | 3.79 µM (active) | inactive | inactive
C[C@@H](N[C@H]1CCCC[C@@H]1NC(=O)c1ccc(Cl)cc1)c1cccc2ccccc12 | 12 µM (active) | 14.5 µM (active) | 9.16 µM (active)
COc1cc(OC)c2c(=O)[nH]c(-c3cc(C)c(OCCO)c(C)c3)nc2c1 | 12 µM (active) and 10.7 µM (active) | 12.9 µM (active) and 14.8 µM (active) | 10.3 µM (active) and 11.8 µM (active)
Cc1cc(NC(=O)c2cccc(NC(=O)/C=C/CN(C)C)c2)ccc1Nc1nccc(-c2cccnc2)n1 | 16.9 µM (active) | 4.61 µM (active) | 4.59 µM (active)
CCn1c(=O)c(-c2ccc(Cl)cc2Cl)cc2cnc(Nc3ccc(N4CCNCC4)c(F)c3)nc21 | inactive | 290 nM (active) and 662 nM (active) | 728 nM (active) and 742 nM (active)
C[C@H](Nc1cc2c(-c3ccc4c(c3)OCO4)noc2cn1)c1ccccc1 | 1.69 µM (active) | inactive | inactive
COc1ccc2c(NC(=O)Nc3cccc(C(F)(F)F)n3)ccnc2c1 | 3.01 µM (active) | 4.09 µM (active) | 3.25 µM (active)
O=C(NCCCCN1CCN(c2cccc(Cl)c2Cl)CC1)c1cc2ccccc2s1 | 3.79 µM (active) | 20.5 µM (active) | 23 µM (active)
COC(=O)N1CCC(n2ncc3c(N4CCOCC4)nc(-c4ccc(NC(=O)NC5CC5)cc4)nc32)CC1 | 3.38 µM (active) | 0.0817 µM (active) | 0.115 µM (active)
OC(c1ccc(-c2ccc(CN3CCN(Cc4ccncc4)CC3)cc2)c(F)c1)(C(F)(F)F)C(F)(F)F | 1.34 µM (active) | inactive | inactive
COc1ccc(-c2cnc3c(-c4cccc5ncccc45)cnn3c2)cc1 | 12 µM (active) | inactive | inactive
CN1CCN(Cc2ccc(NC(=O)Cc3ccc(Oc4cc(NC(=O)C5CC5)ncn4)cc3)cc2C(F)(F)F)CC1 | 19 µM (active) | 0.649 µM (active) | 0.817 µM (active)
Cc1cc(NC(=O)NCCN2CCC(O)(Cc3ccccc3)CC2)c2ccccc2n1 | inactive | inactive | inactive
O=C(Nc1ccc(CN2CCOCC2)cc1)c1ccc(-c2cccc(Cl)c2)o1 | 19 µM (active) | 16.3 µM (active) | 11.5 µM (active)
CCS(=O)c1nc(-c2cccc(OCc3ccccc3)c2)cc(C(F)(F)F)n1 (stereo not drawn) | 10.7 µM (active) | 5.15 µM (active) | 3.25 µM (active)
COC1CCN(c2cccc(-c3cc(NC(C)=O)nc(-n4nc(C)cc4C)n3)n2)CC1 | 10.7 µM (active) | 20.5 µM (active) | 16.3 µM (active)
CNC(=O)[C@@H](c1ccccc1)N1CCc2cc(OC)c(OC)cc2[C@@H]1CCc1ccc(C(F)(F)F)cc1 | 6.74 µM (active) | 23 µM (active) | 16.3 µM (active)
Cc1nc(C#Cc2ccnc(Cl)c2)c(C)n1-c1ccc(OC(F)(F)F)cc1 | 8.49 µM (active) | 18.3 µM (active) | 10.3 µM (active)
